22 compounds from PubChem BioAssay (NCATS) can be followed below.

The target of test [1] is Cytochrome P450 2D6 (Homo sapiens) (UniProt P10635). The test can be described thus: qHTS Assay for Inhibitors and Substrates of Cytochrome P450 2D6 (AID 891; active = well fitted curve in the direction sought with a large enough effect; inconclusive = small, poorly fitted or top-dose-only effect, or another doubt; inactive = no such curve, though single readings can be large; an effect the other way counts as inactive or inconclusive;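 also: luciferin methyl ether substrate demethylated by CYP2D6 with NADPH regeneration; % is scaled to controls: 0 for no effect and ±100 for the full control effect; nearly all actives have a fitted effect of over 60% in size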). A digest of the protocol:
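Human CYP2D6 (5 nM) with 30 uM Luciferin-ME EGE (at Km) in 100 mM KPO4, compound preincubated 10 min, then NADPH regeneration system for 60 min at room temperature. Luciferin read by luminescence; normalized to 1.43 uM quinidine.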
A general note: qHTS replaces the single test concentration by a dilution series.

The next test concerns CP260. In words: qHTS profiling for inhibitors of Plasmodium falciparum proliferation (AID 504749; active = well fitted curve in the direction sought with a large enough effect; inconclusive = small, poorly fitted or top-dose-only effect, or another doubt; inactive = no such curve, though single readings can be large; an effect the other way counts as inactive or inconclusive; also: nearly all actives have a fitted effect of over 60% in size; also: potency is read from the fitted curve at half-maximal effect). Particulars: P. falciparum in erythrocytes, SYBR Green DNA, 72 h; series mostly up to 28.7 µM. In short, it runs like this:
(§1)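 Three-day growth assay of blood-stage parasites in erythrocytes (0.3% parasitemia, 2.5% hematocrit) at 37 C, 5% CO2, quantified by SYBR Green DNA staining after overnight detergent lysis.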

The test system of a further test is ICS. The description is as above. Particulars: P. falciparum in erythrocytes, SYBR Green DNA, 72 h; series mostly up to 28.7 µM. In short, it runs like this:
as §1

The test system of another test is W2. The test is described as above. To be noted: P. falciparum in erythrocytes, SYBR Green DNA, 72 h; series mostly up to 12.8 µM. A digest of the protocol: as §1
The target of test [2] is Peroxisome proliferator-activated receptor delta (Homo sapiens) (UniProt Q03181). The test can be described thus: qHTS assay for small molecule agonists of peroxisome proliferator-activated receptor delta signaling (AID 588534).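 Also: 0% = DMSO basal wells and 100% = positive control agonist at 10 µM.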 In short, it runs like this:
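Cell-based beta-lactamase reporter assay run in agonist mode: cells seeded and incubated 5 hrs at 37 C, compounds added and incubated 18 hrs at 37 C. CCF4 dye fluorescence read after 2 hrs at RT; EC50 and efficacy from Hill fits.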

For test [3], the target named is Vitamin D3 receptor (Homo sapiens) (UniProt P11473). In words: qHTS assay for small molecule agonists of vitamin D receptor signaling (AID 588543).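 Also: 0% = DMSO basal and 100% = reference agonist control.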 A digest of the protocol: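 Measured: β-lactamase reporter activity (CCF4, 405 nm excitation, 460/530 nm emission) in HEK293T VDR-UAS-bla cells after 16 h compound exposure at 37 °C. Normalization against 50 nM 1α,25-dihydroxyvitamin D3 and DMSO; Hill-fit EC50.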

The target in test [4] is Retinoic acid receptor RXR-alpha (Homo sapiens) (UniProt P19793). The test can be described thus: qHTS assay for small molecule agonists of retinoid X receptor alpha signaling (AID 588544).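 Also: 0% = DMSO basal wells and 100% = reference agonist.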
Test [5] has as its target Thyroid hormone receptor beta (Homo sapiens) (UniProt P10828). The test can be described thus: qHTS assay for small molecule agonists of thyroid hormone receptor beta signaling (AID 588545).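 Also: 0% = DMSO only and 100% = 10 nM T3.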 In short, it runs like this: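 Beta-lactamase reporter activity under TR response element control is measured in HEK 293 cells after 18 hrs compound exposure. Signal is ratiometric CCF4 fluorescence, 460/530 nm.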

Test [6] has the same target. In words: qHTS assay for small molecule antagonists of thyroid hormone receptor beta signaling (AID 588547; active = well fitted inhibition curve with a large enough effect in the signal ratio, with a control signal flat, not every such curve was filed as active; inconclusive = small, poorly fitted or top-dose-only effect, or effect the other way, or a change in a side signal; the % refers to the signal ratio;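 also: cells stimulated with 0.4 nM T3 agonist during compound exposure; % is scaled to controls: 0 for no effect and ±100 for the full control effect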). Particulars: TR-UAS-bla HEK293, beta-lactamase ratio, antagonist mode, 18 h. A digest of the protocol:
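Inhibition of T3-driven (0.4nM final) beta-lactamase reporter activity was measured over 0.59 nM to 92 uM compound after 18 h at 37 C. The cells were GripTite HEK293 TR-UAS-bla in charcoal/dextran-stripped serum, with CCF4 ratio read-out and IC50 from Hill fits.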

A short description of test [7]: qHTS assay for small molecule agonists of the antioxidant response element (ARE) signaling pathway (AID 651741; active = well fitted activation curve with a large enough effect in the signal ratio; inconclusive = small, poorly fitted or top-dose-only effect, or effect the other way, or a change in a side signal; the % refers to the signal ratio; also: potency is read from the fitted curve at half-maximal effect; as to activation: % of control where 0% means no effect). A digest of the protocol:
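Seeding 2,000 ARE-bla HepG2 cells per well preceded a 5 h incubation at 37 C/5% CO2 and a 16 h compound exposure at 37 C. Beta-lactamase reporter activity was then quantified by fluorescence after 2 h with LiveBLAzer B/G FRET substrate.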

Test [8] is described as follows: qHTS assay for small molecule activators of the p53 signaling pathway (AID 651743; active = well fitted activation curve with a large enough effect in the signal ratio, not every such curve was filed as active; inconclusive = small, poorly fitted or top-dose-only effect, or a change in a side signal; the % refers to the signal ratio; also: % of control where 0% means no effect). To be noted: HCT-116 p53RE-bla, beta-lactamase FRET ratio, 16 h; activation: active compounds read high. A digest of the protocol:
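Screen for p53 pathway agonists uses stably transfected p53RE-bla HCT-116 cells, 4,000 per well, treated 16 h at 37 C with compounds in DMSO.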

The nature of test [9]: qHTS assay for small molecule agonists of the antioxidant response element (ARE) signaling pathway measured by Nrf2-dependant transcriptional activity (AID 720636; active = well fitted curve in the direction sought with a large enough effect in the repeat runs; inconclusive = weak or mixed curves; inactive = no such curve, though single readings can be large; an effect the other way counts as inactive or inconclusive; also: % of control where 0% means no effect). A digest of the protocol: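 Nrf2-dependent transcription read as ONE-Glo luciferase signal from ARE-luc HepG2 reporter cells after 16 hr compound treatment at 37 C, 5% CO2, in assay medium with 1% dialyzed FBS.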

Test [10] deals with DNA dC->dU-editing enzyme APOBEC-3G (Homo sapiens) (UniProt Q9HC16). In words: qHTS for inhibitors of Vif-A3G interactions: Validation (AID 588379; active = well fitted curve in the direction sought with a large enough effect; inconclusive = small, poorly fitted or top-dose-only effect, or another doubt; inactive = no such curve, though single readings can be large; an effect the other way counts as inactive or inconclusive; also: 0% is about no effect). In short, it runs like this: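 HeLa cells stably expressing Vif and A3G-eYFP, 700 cells/well, incubated overnight at 37 deg C, then exposed to compound overnight at 37 deg C. Inhibition of Vif-mediated degradation read as increased yellow fluorescence (Ex 488/Em 500-530) by laser-scanning cytometry.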

Test [11] addresses Estrogen receptor (Homo sapiens) (UniProt P03372). The test can be described thus: qHTS assay for small molecule antagonists of estrogen receptor alpha signaling (AID 588513; active = well fitted curve in the direction sought with a large enough effect in the signal ratio, with a control signal flat, not every such curve was filed as active; inconclusive = small, poorly fitted or top-dose-only effect, or effect the other way, or a change in a side signal; inactive = no such curve, though single readings can be large or run the other way; the % refers to the signal ratio; also: potency is read from the fitted curve at half-maximal effect). In short, it runs like this:
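Antagonist-mode qHTS in ER-alpha-UAS-bla HEK 293 cells: compound titration, 0.5nM estradiol for 18 h, CCF4 fluorescence, Hill-derived IC50.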

A further test deals with CP335. In words: qHTS profiling for inhibitors of Plasmodium falciparum proliferation (AID 504749). Also: nearly all actives have a fitted effect of over 60% in size. Also: potency is read from the fitted curve at half-maximal effect. Particulars: P. falciparum in erythrocytes, SYBR Green DNA, 72 h; series mostly up to 12.8 µM. In short, it runs like this: as §1
The test system of another test is GB4. The description is as above. To be noted: P. falciparum in erythrocytes, SYBR Green DNA, 72 h; series mostly up to 28.7 µM. In short, it runs like this:
as §1

The next test concerns CP268. The description is as above. Particulars: P. falciparum in erythrocytes, SYBR Green DNA, 72 h; series mostly up to 28.7 µM. In short, it runs like this:
as §1

For a further test, the system named is JCK. Described as above. Particulars: P. falciparum in erythrocytes, SYBR Green DNA, 72 h; series mostly up to 28.7 µM. In short, it runs like this: as §1
The subject of a further test is PC15. The test is described as above. To be noted: P. falciparum in erythrocytes, SYBR Green DNA, 72 h; series mostly up to 28.7 µM. A digest of the protocol: as §1
The target in test [12] is Peroxisome proliferator-activated receptor gamma (Homo sapiens) (UniProt P37231). In words: qHTS assay for small molecule antagonists of peroxisome proliferator-activated receptor gamma signaling (AID 588537; active = well fitted inhibition curve with a large enough effect in the signal ratio, with a control signal flat, not every such curve was filed as active; inconclusive = small, poorly fitted or top-dose-only effect, or effect the other way, or a change in a side signal; the % refers to the signal ratio;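 also: reporter cells co-stimulated with 50 nM rosiglitazone agonist during compound treatment; % of control where 0% means no effect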). A digest of the protocol:
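Inhibitors of agonist-stimulated UAS-bla reporter activity were sought in HEK293 cells; rosiglitazone (50 nM) defined full signal and DMSO baseline. Curves fitted to Hill model gave IC50 and efficacy.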

Values joined by “and” are separate entries in the source; they are usually repeats but may differ in a detail not shown here. Equal values may be shown once. Values without a mark were called inactive. Active and inactive are the calls of the source. Unless noted, calls follow the shape of the full dose curve.

Estrogen receptor (Homo sapiens), sequence (P03372 whole entry, looked up): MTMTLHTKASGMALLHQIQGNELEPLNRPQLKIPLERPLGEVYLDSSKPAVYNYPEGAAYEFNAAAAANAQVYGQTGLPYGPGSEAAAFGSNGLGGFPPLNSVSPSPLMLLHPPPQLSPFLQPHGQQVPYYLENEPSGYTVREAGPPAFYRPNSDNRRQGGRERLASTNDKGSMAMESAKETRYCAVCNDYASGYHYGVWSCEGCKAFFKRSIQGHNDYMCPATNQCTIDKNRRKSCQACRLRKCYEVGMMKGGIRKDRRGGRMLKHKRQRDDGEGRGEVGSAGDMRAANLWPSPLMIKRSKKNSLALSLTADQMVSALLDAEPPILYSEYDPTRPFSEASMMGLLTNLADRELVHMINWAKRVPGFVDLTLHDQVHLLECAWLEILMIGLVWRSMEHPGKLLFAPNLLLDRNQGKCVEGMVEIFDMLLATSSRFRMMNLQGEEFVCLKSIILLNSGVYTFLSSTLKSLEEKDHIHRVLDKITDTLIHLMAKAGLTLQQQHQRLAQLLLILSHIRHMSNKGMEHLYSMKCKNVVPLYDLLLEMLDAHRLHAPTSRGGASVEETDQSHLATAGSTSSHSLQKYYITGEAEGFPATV
Vitamin D3 receptor (Homo sapiens), sequence (P11473 whole entry, looked up): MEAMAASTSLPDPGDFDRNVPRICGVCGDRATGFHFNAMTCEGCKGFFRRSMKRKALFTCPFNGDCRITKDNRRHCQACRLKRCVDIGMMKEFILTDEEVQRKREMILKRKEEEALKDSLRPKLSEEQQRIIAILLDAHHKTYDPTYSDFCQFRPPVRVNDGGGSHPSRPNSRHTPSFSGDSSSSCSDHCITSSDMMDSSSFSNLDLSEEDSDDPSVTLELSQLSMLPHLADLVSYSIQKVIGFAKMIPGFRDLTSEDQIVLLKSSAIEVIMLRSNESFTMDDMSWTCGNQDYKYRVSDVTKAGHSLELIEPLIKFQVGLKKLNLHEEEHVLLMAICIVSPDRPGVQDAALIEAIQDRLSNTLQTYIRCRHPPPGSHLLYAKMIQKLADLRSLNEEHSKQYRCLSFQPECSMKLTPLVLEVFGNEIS
Peroxisome proliferator-activated receptor delta (Homo sapiens), sequence (Q03181 whole entry, looked up): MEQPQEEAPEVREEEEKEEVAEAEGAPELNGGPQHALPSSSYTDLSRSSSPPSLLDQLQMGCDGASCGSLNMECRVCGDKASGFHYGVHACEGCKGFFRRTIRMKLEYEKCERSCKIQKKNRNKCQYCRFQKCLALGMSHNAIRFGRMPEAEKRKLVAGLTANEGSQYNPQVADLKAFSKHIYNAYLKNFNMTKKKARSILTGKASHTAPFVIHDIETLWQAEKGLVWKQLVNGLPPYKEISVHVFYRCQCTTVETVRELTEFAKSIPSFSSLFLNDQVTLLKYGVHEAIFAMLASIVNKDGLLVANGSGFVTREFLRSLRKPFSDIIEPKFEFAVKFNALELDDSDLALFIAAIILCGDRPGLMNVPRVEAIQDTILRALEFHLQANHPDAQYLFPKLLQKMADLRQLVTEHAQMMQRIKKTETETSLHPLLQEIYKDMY
Retinoic acid receptor RXR-alpha (Homo sapiens), sequence (P19793 whole entry, looked up): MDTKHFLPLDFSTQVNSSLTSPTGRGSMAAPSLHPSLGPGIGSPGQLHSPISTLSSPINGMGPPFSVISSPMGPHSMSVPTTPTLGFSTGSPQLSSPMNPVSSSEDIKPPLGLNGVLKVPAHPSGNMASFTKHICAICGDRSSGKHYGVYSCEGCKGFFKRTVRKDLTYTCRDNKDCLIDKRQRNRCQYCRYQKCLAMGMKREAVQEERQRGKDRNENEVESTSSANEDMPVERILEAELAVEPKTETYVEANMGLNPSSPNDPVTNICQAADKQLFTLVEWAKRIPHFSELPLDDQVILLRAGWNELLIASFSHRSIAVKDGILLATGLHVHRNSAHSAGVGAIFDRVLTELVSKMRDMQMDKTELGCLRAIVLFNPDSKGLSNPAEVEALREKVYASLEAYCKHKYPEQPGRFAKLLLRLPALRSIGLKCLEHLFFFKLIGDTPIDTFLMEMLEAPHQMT
DNA dC->dU-editing enzyme APOBEC-3G (Homo sapiens), sequence (Q9HC16 whole entry, looked up): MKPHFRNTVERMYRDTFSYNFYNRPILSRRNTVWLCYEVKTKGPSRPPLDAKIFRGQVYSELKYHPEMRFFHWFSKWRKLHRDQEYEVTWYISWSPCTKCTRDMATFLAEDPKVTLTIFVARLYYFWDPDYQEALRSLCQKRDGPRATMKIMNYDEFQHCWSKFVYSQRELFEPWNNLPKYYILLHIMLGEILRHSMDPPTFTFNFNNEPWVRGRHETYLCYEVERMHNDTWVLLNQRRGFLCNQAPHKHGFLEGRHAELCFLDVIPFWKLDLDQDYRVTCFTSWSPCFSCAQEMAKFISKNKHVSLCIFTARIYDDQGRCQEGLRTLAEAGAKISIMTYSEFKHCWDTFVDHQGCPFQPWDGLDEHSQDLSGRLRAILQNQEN
Peroxisome proliferator-activated receptor gamma (Homo sapiens), sequence (P37231 whole entry, looked up): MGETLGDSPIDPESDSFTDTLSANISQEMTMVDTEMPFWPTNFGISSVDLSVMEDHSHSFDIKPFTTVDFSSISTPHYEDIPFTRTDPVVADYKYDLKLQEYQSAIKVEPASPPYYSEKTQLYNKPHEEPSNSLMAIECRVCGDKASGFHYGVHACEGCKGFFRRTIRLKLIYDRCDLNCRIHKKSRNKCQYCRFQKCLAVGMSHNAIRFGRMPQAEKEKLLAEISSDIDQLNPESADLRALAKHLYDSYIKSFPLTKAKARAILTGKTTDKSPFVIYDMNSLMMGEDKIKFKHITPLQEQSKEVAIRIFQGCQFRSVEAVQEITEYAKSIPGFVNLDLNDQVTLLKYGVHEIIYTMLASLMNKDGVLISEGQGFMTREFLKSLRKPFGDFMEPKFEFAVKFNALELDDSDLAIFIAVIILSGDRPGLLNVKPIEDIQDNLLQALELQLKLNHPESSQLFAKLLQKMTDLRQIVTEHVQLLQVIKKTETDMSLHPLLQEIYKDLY
Thyroid hormone receptor beta (Homo sapiens), sequence (P10828 whole entry, looked up): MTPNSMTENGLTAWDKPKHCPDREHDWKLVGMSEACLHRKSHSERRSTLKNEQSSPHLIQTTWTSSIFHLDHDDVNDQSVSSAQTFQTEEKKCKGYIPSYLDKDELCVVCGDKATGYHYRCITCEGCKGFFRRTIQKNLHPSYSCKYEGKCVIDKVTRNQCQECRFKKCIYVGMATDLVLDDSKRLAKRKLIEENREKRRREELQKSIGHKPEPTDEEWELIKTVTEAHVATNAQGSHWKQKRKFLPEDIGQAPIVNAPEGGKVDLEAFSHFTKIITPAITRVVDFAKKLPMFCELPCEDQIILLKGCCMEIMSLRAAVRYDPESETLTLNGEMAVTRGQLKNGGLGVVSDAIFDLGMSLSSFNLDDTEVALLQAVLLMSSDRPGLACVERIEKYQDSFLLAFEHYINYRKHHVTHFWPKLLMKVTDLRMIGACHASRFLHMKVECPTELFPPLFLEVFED
Cytochrome P450 2D6 (Homo sapiens), sequence (P10635 whole entry, looked up): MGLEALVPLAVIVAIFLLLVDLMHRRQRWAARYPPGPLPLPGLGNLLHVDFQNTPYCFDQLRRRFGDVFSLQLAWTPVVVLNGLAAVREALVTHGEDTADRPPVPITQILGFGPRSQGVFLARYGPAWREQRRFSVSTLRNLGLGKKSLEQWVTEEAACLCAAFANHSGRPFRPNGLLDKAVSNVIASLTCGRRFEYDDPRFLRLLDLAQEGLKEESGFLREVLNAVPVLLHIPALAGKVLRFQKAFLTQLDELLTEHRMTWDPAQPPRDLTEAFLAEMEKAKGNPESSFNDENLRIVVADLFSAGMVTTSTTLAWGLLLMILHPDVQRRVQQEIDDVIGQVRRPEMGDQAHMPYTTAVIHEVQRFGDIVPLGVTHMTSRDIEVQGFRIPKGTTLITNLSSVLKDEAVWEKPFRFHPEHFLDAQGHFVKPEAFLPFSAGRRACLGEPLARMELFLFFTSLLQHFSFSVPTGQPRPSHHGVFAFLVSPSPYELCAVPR

Consider `O=C1C=C2C=C[C@H]3C[C@@]2(O1)[C@H]1CCCCN31`, for which, in test [1], the Potency entry is “inactive”.
On to `O=C1C=C2C=CC3C[C@@]2(O1)C1CCCCN31` (some centres undefined), for which the figures for the Potency in the test on CP260, in the test on ICS and with W2 were 6.31 µM (active), 7.94 µM (active) and 7.57 µM (active), respectively.
`CCCCCCCCCc1ccc(O)cc1`: the call in test [2], in [3], in test [5] and in test [9] was inactive. For the same compound, the Potency entry in [4] is “inactive”. The activity change % (negative = inhibition) in [6] is 4.44%. In test [7], the Potency was 75 µM (active) and 30.6 µM (active). Besides, in test [8], the activation is -1.55% and -0.009%.
In the case of `CC(C)(C)[C@]1(O)C[C@@H]2OC(=O)C[C@@]23C(=O)O[C@@H]2OC(=O)[C@H](O)[C@]213`, the call in test [10] was inactive.
Consider `O=C1C(Cl)=C(Cl)C(=O)C(Cl)=C1Cl`, for which the Potency in [11] was 25.1 µM [inconclusive] (active); in test [7], 26.6 µM (active).
`CC[C@@H]1CN2CC[C@@H]1C[C@H]2[C@H](O)c1ccnc2ccc(OC)cc12`: the outcome in test [10] was inactive.
Turning to `N#Cc1c(Cl)cccc1Cl`, the Potency entry in test [11], in test [4] and in test [7] was “inactive” in each case. Moreover, the result in [2], in test [5] and in test [9] was inactive. Further, the activity change % (negative = inhibition) in test [6] is -4.17%. Also, in [8], the activation is -3.69%.
Turning to `CCC(C)C1O[C@]2(C=CC1C)CC1CC(C/C=C(\C)[C@H](OC3CC(OC)C(O[C@H]4CC(OC)[C@@H](O)C(C)O4)C(C)O3)[C@@H](C)/C=C/C=C3\COC4C(O)C(C)=C[C@H](C(=O)O1)[C@@]34O)O2` (some centres undefined), the Potency was 6.75 µM (active) with CP335, 13.5 µM (active) with GB4, 7.08 µM (active) with ICS and 4.78 µM (active) in the test with W2.
As for `CC([C@H](O)c1ccccc1)N(C)C` (some centres undefined), the Potency entry in the test with CP260, with CP268, in the test with CP335, in the test with JCK and in the test on PC15 was “inactive” throughout. For the same compound, in the test with W2, the Potency was 6.75 µM (active).
Regarding `CNC(C)[C@@H](O)c1ccccc1` (some centres undefined), the Potency result in the test with CP260, with CP268, with CP335, in the test on GB4, in the test on ICS and with JCK was “inactive” each time. The Potency entry in the test with PC15 is “inactive”.
In the case of `CNC(=O)Oc1cccc2c1OC(C)(C)O2`, the Potency result in [11], in test [12] and in test [4] was “inactive” each time. For the same compound, the call in [2], in test [3] and in [9] was inactive. The activation in test [8] is 0.009%.
With `CC(C)(O)[C@@H]1C2OC(=O)[C@@H]1[C@]1(O)C[C@H]3O[C@]34C(=O)O[C@H]2[C@]14C`, in [10], the result was inactive.
Take `CCCCSP(=O)(SCCCC)SCCCC`: the call in test [2], in test [3], in test [5] and in test [9] was inactive. Moreover, in test [12], the Potency entry was “inactive”. Also, in [6], the activity change % (negative = inhibition) is -17.4%. Besides, the activation in [8] was -2.51%.
For `O=C(O)COc1cc(Cl)c(Cl)cc1Cl`, the Potency result in [12] and in [4] was “inactive” each time. For the same compound, the result in test [3] and in test [9] was inactive. In [6], the activity change % (negative = inhibition) was 7.44%.
For the compound `CC(C)OC(=O)Nc1cccc(Cl)c1`, the call in test [2], in [3] and in [5] was inactive. Further, the Potency entry in [12], in test [4] and in [7] was “inactive” each time. In test [6], the activity change % (negative = inhibition) is 12.8%.
In the case of `CCC(=O)Nc1ccc(Cl)c(Cl)c1`, the compound was classed as inactive in [5] and in [9]. Further, the activation in test [8] is 4.6%.
As to `CC(C)N1C(=O)c2ccccc2NS1(=O)=O`, the Potency result in test [11] and in [7] was “inactive” in each case. Further, the result in test [2], in test [5] and in test [9] was inactive. Besides, in test [6], the activity change % (negative = inhibition) is -1.01%.
For `CCc1cccc(C)c1N(C(=O)CCl)C(C)COC` (centres undefined), the compound was called inactive in test [3]. Moreover, the Potency in test [7] is 24.3 µM (active). Further, the activation in test [8] is -2.17%.
`COP(N)(=O)SC` (centres undefined): the Potency result in [11], in [4] and in test [7] was “inactive” in each case. The outcome in test [2], in [5] and in test [9] was inactive. Further, the activity change % (negative = inhibition) in test [6] is 12.1% and -8.42%. The activation in test [8] is 0.404% and 2.15%.
Consider `COc1nc(NC(C)C)nc(NC(C)C)n1`, for which the Potency entry in test [11], in test [12] and in test [7] was “inactive” each time. For the same compound, the compound was classed as inactive in test [2], in test [3], in test [5] and in [9]. Further, the activity change % (negative = inhibition) in test [6] was 0.677%.
Take `CC(C)Nc1nc(Cl)nc(NC(C)C)n1`: the compound was called inactive in test [2], in test [3], in test [5] and in test [9]. For the same compound, the Potency result in test [12] and in test [4] was “inactive” in each case.
In the case of `CC(C)(C)C(=O)C(Oc1ccc(Cl)cc1)n1cncn1` (centres undefined), the outcome in test [2], in test [3], in [5] and in [9] was inactive. Besides, the Potency result in test [12] and in test [7] was “inactive” in each case. Besides, in test [6], the activity change % (negative = inhibition) was -2.73% and -13.2%.
